CHX counter – counter-screen for Shiga toxin inhibitors: cycloheximide protein synthesis inhibition | cell reporter, cycloheximide protein synthesis inhibition counterscreen | max response, % | hit rate 12% among 300,000; in the data active means max response mostly above about 13%, no sharp cut-off; inactive means mostly below about 14%; further: read at 38.3 µM for the half of the compounds with a filed dose; 0% is about no effect
Pf growth 48h – inhibits P. falciparum growth in the first generation, 48 h; P. falciparum luciferase growth in erythrocytes, 48 h; Potency, µM (series often up to 28.7 µM), inactives show top-dose activity change, negative = inhibition, most hits filed as inhibitors; hit rate 5.9% among 310,000; AID 504832; further: potency means the concentration at half of the fitted maximal effect; on the % scale 0 is the no-effect control and ±100 the full control effect
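Luminescence readout; reporter = integrated firefly luciferase in P. falciparum. RBC culture at 2% hematocrit, 0.1% parasitemia final, 37 C/5% CO2; decreased signal taken as growth inhibition.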
Shiga inhibitor – inhibitors of Shiga toxin in Vero cells; Vero cells, Shiga toxin protein synthesis inhibition reporter; inhibition, % at 38.7 µM; hit rate 9.2% among 290,000; in the data active means inhibition mostly above about 28%, no sharp cut-off; inactive means mostly below about 43%; further: 0% is about no effect
HCV inhibitor – HCV inhibition; Huh7.5.1 HCVcc-Cre infection, luciferase reporter, 44 h; Potency, µM (top dose mostly 41.8 µM), for inactives: at the top dose activity change, negative = inhibition, usual class: inhibitors; hit rate 3.4% among 340,000; further: potency means the concentration at half of the fitted maximal effect; on the % scale 0 is the no-effect control and ±100 the full control effect
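1,000 cells/well; 4 h culture; + compound; + HCVcc-Cre (~0.5 moi); 44 h; luciferase substrate, RT 15 min; read 15 sec.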
AMA1 RON2 block – inhibitors of Plasmodium falciparum AMA1-RON2 interaction | AlphaScreen AMA1-biotinylated RON2 peptide binding | Potency, µM (doses to about 58.2 µM), inactives show top-dose activity change, negative = inhibition, most hits filed as inhibitors | hit rate 0.2% among 360,000 | AID 720542;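 further: potency means the concentration at half of the fitted maximal effect; 0% = vehicle wells and -100% = peptide control; nearly all actives have a fitted effect of over 45% in size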
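AMA1 (3D7) with his tag at 25 nM final met compounds first, then biotinylated RON2 peptide at 25 nM; detection used donor plus acceptor beads, 10 µg/mL apiece, read by AlphaScreen after 30 min at room temperature.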
Pf growth 96h – P. falciparum growth inhibition at 96 hours. P. falciparum luciferase reporter growth, 96 h. AID 504834. Potency, µM (top dose mostly 28.7 µM), for inactives: top-dose activity change, negative = inhibition, actives largely listed as inhibitors. hit rate 6.9% among 320,000; further: potency means the concentration at half of the fitted maximal effect; on the % scale 0 is the no-effect control and ±100 the full control effect
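Parasite growth measured via integrated firefly luciferase reporter in P. falciparum. Infected erythrocytes at 2% hematocrit, 0.05% parasitemia final were treated 96 hours at 37 C under 5% CO2, and luminescence was read.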
Numbers without * were called inactive; [ ] = remark or other dose. Most compounds without a hit are left out; they make up all but 21% or so of the library. Unless noted, the call rests on the fitted dose curve; in most records, active means well fitted curve in the direction sought with a large enough effect; inconclusive means small, poorly fitted or top-dose-only effect, or another doubt; inactive means no such curve, though single readings can be large; an effect the other way counts as inactive or inconclusive.

CCCCn1nnnc1C(c1cc2ccccc2o1)N1CCN(c2ccncc2)CC1 (configuration not stated) was read as AMA1 RON2 block 2%.
CSc1snnc1-c1ccccc1 was read as CHX counter 3, Pf growth 48h inconclusive, Shiga inhibitor -1, HCV inhibitor 12%, AMA1 RON2 block 6% and Pf growth 96h 11%.
Screening Cc1ccc(Nc2nc(C(=O)NCc3ccco3)cs2)cc1 returned CHX counter 20, Pf growth 48h inconclusive, Shiga inhibitor 40, HCV inhibitor inconclusive, AMA1 RON2 block 1% and Pf growth 96h inconclusive.
`O=C(O)c1ccccc1O[C@@H]1O[C@H](C(=O)O)[C@@H](O)[C@H](O)[C@H]1O` gave CHX counter 14 and Shiga inhibitor -6.
Screening CCOC(=O)Cn1c2c(c(=N)c3c1CCC3)CCCC2 returned CHX counter -6, Pf growth 48h inconclusive, Shiga inhibitor -5, HCV inhibitor 6%, AMA1 RON2 block 17% and Pf growth 96h 0.19µM*.
For O=C(Nc1ccc(Oc2ccc(NC(=O)c3ccco3)c(NC(=O)c3ccco3)c2)cc1)c1ccco1 the results were CHX counter 9, Pf growth 48h inconclusive, Shiga inhibitor 15, HCV inhibitor 25µM*, AMA1 RON2 block -2% and Pf growth 96h -30%.
CC12CCC(C(=O)N(c3ccc(Cl)cc3)C1=O)C2(C)C (configuration not stated) was read as CHX counter 1, Pf growth 48h inconclusive, Shiga inhibitor -11, HCV inhibitor 6%, AMA1 RON2 block -5% and Pf growth 96h 4%.
`c1ccc2c(CSc3nnc(-c4ccncc4)o3)cccc2c1` gave CHX counter 1, Pf growth 48h inconclusive, Shiga inhibitor -7, HCV inhibitor inconclusive, AMA1 RON2 block 1% and Pf growth 96h inconclusive.
Screening CO/N=C(/C(=O)N[C@@H]1C(=O)N2C(C(=O)O)=CCS[C@H]12)c1csc(N)n1 returned Pf growth 48h -21% and Pf growth 96h -13%.
O=C(Nc1nnc(CCN2CCCCC2)s1)C1CCCCC1 was read as CHX counter -3, Pf growth 48h 7%, Shiga inhibitor -2, HCV inhibitor 11%, AMA1 RON2 block 0% and Pf growth 96h 13µM*.
For N#Cc1cccc(C(=O)OCc2cccc(S(=O)(=O)N3CCOCC3)c2)c1 the results were Pf growth 48h inconclusive, HCV inhibitor -6%, AMA1 RON2 block 61% and Pf growth 96h 16%.
For COc1ccc2[nH]c(C)c(CCNCc3cn(C)c4ccccc34)c2c1 the results were Pf growth 48h 8.3µM*, HCV inhibitor inconclusive, AMA1 RON2 block inconclusive and Pf growth 96h 5.2µM*.
Screening COc1cc(Cl)c(NS(=O)(=O)c2ccc(-c3ccc(=O)[nH]n3)o2)c(OC)c1 returned CHX counter -8, Pf growth 48h 18%, Shiga inhibitor -11, HCV inhibitor 2%, AMA1 RON2 block -9% and Pf growth 96h 56%.
COc1ccc(C(CNC(=O)c2ccc(S(=O)(=O)Nc3ccc(F)cc3)cc2)N(C)C)cc1 (configuration not stated) was read as CHX counter -2, Pf growth 48h inconclusive, Shiga inhibitor -4, HCV inhibitor 7%, AMA1 RON2 block 0% and Pf growth 96h inconclusive.
Screening Oc1cc(Nc2ccc(N3CCCCC3)cc2)cc2cccnc12 returned Pf growth 48h 0.1µM* and Pf growth 96h 0.093µM*.
O=CN1CCCN(Cc2nc(-c3cccc(Cl)c3)no2)CC1 was read as CHX counter 28*, Pf growth 48h 87%, Shiga inhibitor 24, HCV inhibitor -3%, AMA1 RON2 block -11% and Pf growth 96h 3%.
Screening COc1cc(C2C(C#N)=C(C)NC(C)=C2C#N)cc(OC)c1OC returned CHX counter -2, Pf growth 48h 9.3µM*, Shiga inhibitor -8, HCV inhibitor 15%, AMA1 RON2 block -5% and Pf growth 96h 12µM*.
For COc1ccc(C2/C=C\CN([S+](=O)([O-])c3ccc4ccccc4c3)C(C)C(=O)N2Cc2ccc(F)cc2)cc1 (configuration not stated) the results were CHX counter 84 and Shiga inhibitor 149*.

Bioassay records (PubChem BioAssay)
